According to PubChem BioAssay:
Activity calls are given as the source filed them.

How the values were obtained:
[1] = optical density shifts of acrAB sulA E. coli – strain DRC41, OD650, 48 h, E. coli filamentation inducer project, primary screen (AID 1152); settings: higher = more signal, called active from +8 up or from −8 down;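 further: E. coli MC1000 strain DRC41 lacking acrAB efflux pump and sulA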
[2] = probe aLefty1 binding on compound microarray – biochemical, small-molecule microarray, 635/667 nm fluorescence, primary screen (AID 1153); settings: higher = more signal;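 further: score merges spot fluorescence with signal-to-noise ratio from the scanned slide images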
[3] = plasmodial surface anion channel blockers, osmotic lysis – cell-based, P. falciparum Indochina, OD700, 1 h, primary screen (AID 1154); settings: P. falciparum Indochina infected RBC osmotic lysis, higher = more signal, called active from +8 up or from −8 down
[4] = plasmodial surface anion channel blockers, osmotic lysis – cell-based, P. falciparum Indochina, OD700, 2 h, primary screen (AID 1155);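 further: lysis reports solute entry through the parasite surface anion channel PSAC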; settings: P. falciparum Indochina infected erythrocytes, higher = more signal, called active from +8 up or from −8 down
[5] = changes in parasitized red cell lysis, either direction – P. falciparum Indochina, OD700, 3 h, PSAC antagonist project, primary screen (AID 1156); settings: P. falciparum-infected erythrocytes, osmotic lysis, higher = more signal, called active from +8 up or from −8 down
[6] = plasmodial surface anion channel blockers, osmotic lysis – cell-based, P. falciparum Indochina, OD700, 18 h, primary screen (AID 1157); settings: P. falciparum Indochina infected erythrocytes, osmotic lysis OD700, 18 h; higher = more signal, called active from +8 up or from −8 down
[7] = S6 kinase pathway phospho-S6 level changes – cell-based, A549, cytoblot, luminescence, serum-stimulated, primary screen (AID 1158); settings: 5 h, higher = more signal;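 further: serum-stimulated A549 lung adenocarcinoma cells; signal is phosphorylated S6 detected by cytoblot immunostaining with HRP secondary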
[8] = biological target: NADPH oxidase 2 (Homo sapiens) (UniProt P04839); assay: compounds shifting NOX2 Amplex Red fluorescence – cell-based, HEK293-NOX2, PMA-stimulated, NOX inhibitor project, primary screen (AID 1159); settings: 45 min, higher = more signal, called active from +8 up or from −8 down; further: test concentration not given here
[9] = biological target: NADPH oxidase 4 (Homo sapiens) (UniProt Q9NPH5); assay: compounds shifting NOX4 Amplex Red fluorescence – cell-based, HEK293-NOX4, tetracycline-induced, NOX inhibitor project, primary screen (AID 1160); settings: HEK293-NOX4, Amplex Red H2O2 fluorescence, 45 min; higher = more signal, called active from +8 up or from −8 down
[10] = biological target: NADPH oxidase 5 (Homo sapiens) (UniProt Q96PH1); assay: compounds shifting NOX5 Amplex Red fluorescence – cell-based, HEK293-NOX5, NOX inhibitor project, primary screen (AID 1161); settings: HEK293-NOX5, ionomycin, 45 min, higher = more signal
[11] = compound effects on lung adenocarcinoma cell viability – A549, calcein-AM fluorescence, 48 h, basal, profiling panel (AID 1162); settings: higher = more signal; further: test concentration not given here
[12] = compound effects on differentiated 3T3-L1 adipocyte viability – cell-based, 3T3-L1 adipocytes, calcein-AM fluorescence, 48 h, basal, profiling panel (AID 1163); settings: 3T3-L1 adipocytes viability, higher = more signal; further: test concentration not given here
[13] = compound effects on hepatocellular carcinoma cell viability – HepG2, calcein-AM fluorescence, 48 h, basal, profiling panel (AID 1164); settings: higher = more signal; further: test concentration not given here
[14] = compound effects on multiple myeloma cell viability – MM1S, calcein-AM fluorescence, 48 h, basal, profiling panel (AID 1165); settings: higher = more signal;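 further: viability of MM1S multiple myeloma cells under basal unstimulated conditions; test concentration not given here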
[15] = calcein-AM signal in unstimulated myeloma cells – cell-based, calcein-AM fluorescence, 48 h, PK04 Diversity Set, profiling panel (AID 1166); settings: RPMI8226 myeloma viability, higher = more signal;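 further: cells grown under basal conditions without added stimulus; test concentration not given here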
[16] = JC-1 mitochondrial signal, unstimulated HepG2 cells – cell-based, JC-1 fluorescence, 24 h, 100 nL compound, profiling panel (AID 1167); settings: HepG2 mitochondrial potential, higher = more signal; further: test concentration not given here
[17] = JC-1 mitochondrial signal, unstimulated adipocytes – cell-based, JC-1 fluorescence, 3T3-L1 adipocytes, 24 h, 100 nL compound, profiling panel (AID 1168); settings: JC-1 mitochondrial fluorescence, higher = more signal, called active from +8 up or from −8 down; further: test concentration not given here
[18] = JC-1 mitochondrial signal, unstimulated myeloma cells – cell-based, JC-1 fluorescence, RPMI8226, 24 h, 100 nL compound, profiling panel (AID 1169); settings: JC-1 mitochondrial potential fluorescence, higher = more signal; further: test concentration not given here
[19] = JC-1 mitochondrial signal, unstimulated MM1S myeloma – cell-based, JC-1 fluorescence, 24 h, 100 nL compound, profiling panel (AID 1170); settings: MM1S mitochondrial potential, higher = more signal; further: test concentration not given here
[20] = resazurin metabolic signal in A549 cells – cell-based, resazurin fluorescence, 24 h, PK04 Diversity Set, profiling panel (AID 1171); settings: A549 viability, higher = more signal, called active from +8 up or from −8 down; further: test concentration not given here

Sequence of NADPH oxidase 4 (Homo sapiens) (Q9NPH5 whole entry, looked up): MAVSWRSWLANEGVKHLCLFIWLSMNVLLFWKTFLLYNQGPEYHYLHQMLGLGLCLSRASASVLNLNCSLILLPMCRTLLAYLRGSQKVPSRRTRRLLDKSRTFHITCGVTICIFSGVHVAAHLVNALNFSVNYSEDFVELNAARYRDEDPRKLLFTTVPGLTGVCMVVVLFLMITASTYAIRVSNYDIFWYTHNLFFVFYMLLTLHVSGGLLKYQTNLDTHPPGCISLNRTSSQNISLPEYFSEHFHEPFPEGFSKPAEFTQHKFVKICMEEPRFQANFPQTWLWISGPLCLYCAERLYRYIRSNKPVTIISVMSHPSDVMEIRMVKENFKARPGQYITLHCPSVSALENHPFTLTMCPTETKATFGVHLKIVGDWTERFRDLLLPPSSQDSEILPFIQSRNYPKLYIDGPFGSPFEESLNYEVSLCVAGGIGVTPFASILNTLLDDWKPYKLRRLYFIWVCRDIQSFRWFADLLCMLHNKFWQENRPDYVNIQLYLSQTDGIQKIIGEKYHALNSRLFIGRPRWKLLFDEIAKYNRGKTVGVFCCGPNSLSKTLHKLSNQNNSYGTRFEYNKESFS
Sequence of NADPH oxidase 5 (Homo sapiens) (Q96PH1 whole entry, looked up): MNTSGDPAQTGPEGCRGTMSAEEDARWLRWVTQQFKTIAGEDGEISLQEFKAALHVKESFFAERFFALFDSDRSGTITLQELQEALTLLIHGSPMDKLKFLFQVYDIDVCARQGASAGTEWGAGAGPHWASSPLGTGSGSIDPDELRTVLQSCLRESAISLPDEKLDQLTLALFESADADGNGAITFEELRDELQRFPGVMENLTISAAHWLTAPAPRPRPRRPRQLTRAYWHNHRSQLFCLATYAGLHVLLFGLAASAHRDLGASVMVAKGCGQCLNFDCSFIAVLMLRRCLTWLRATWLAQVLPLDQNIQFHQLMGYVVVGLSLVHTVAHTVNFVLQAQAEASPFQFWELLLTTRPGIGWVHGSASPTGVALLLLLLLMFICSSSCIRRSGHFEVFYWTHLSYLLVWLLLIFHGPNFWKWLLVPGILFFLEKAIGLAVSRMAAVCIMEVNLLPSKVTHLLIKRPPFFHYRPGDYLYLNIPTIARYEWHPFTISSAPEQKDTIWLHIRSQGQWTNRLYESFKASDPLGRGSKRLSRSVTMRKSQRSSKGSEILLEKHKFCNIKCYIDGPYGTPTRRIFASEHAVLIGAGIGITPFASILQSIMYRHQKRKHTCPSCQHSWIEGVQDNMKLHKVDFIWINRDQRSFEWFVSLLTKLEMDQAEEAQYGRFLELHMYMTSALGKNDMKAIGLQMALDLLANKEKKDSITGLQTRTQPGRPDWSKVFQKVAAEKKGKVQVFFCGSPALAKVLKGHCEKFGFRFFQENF
Sequence of NADPH oxidase 2 (Homo sapiens) (P04839 whole entry, looked up): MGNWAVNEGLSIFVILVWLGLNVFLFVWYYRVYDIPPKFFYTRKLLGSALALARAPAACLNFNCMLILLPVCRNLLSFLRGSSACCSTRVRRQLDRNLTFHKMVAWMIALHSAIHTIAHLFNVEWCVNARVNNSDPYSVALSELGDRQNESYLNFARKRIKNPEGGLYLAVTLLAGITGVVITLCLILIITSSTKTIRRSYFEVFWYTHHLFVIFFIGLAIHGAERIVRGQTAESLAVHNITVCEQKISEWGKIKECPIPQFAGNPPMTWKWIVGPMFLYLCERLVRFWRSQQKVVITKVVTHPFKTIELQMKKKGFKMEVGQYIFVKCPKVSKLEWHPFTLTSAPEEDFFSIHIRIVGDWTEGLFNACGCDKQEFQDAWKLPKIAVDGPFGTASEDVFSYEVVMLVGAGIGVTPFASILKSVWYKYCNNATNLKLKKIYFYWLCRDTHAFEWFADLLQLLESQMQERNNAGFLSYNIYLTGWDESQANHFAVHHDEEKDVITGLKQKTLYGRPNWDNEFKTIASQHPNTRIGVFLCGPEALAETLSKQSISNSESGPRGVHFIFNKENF

| Compound | z-score [1] | composite z-score [2] | z-score [3] | z-score [4] | z-score [5] | z-score [6] | z-score [7] | z-score [8] | z-score [9] | z-score [10] | z-score [11] | z-score [12] | z-score [13] | z-score [14] | z-score [15] | z-score [16] | z-score [17] | z-score [18] | z-score [19] | z-score [20] |
| --- | --- | --- | --- | --- | --- | --- | --- | --- | --- | --- | --- | --- | --- | --- | --- | --- | --- | --- | --- | --- |
| C=CCOC(=O)[C@H]1[C@@H]2C(=O)O[C@@H](c3ccccc3)[C@@H](c3ccccc3)N2[C@@H](c2ccc(OCCOC(=O)[C@H]3C[C@H]4C(=O)N[C@@H](Cc5ccccc5)C(=O)N4[C@H]3c3ccc(O)cc3)cc2)[C@]12C(=O)Nc1ccccc12 | 0.561 (inactive) | -0.263 | 2.5 (inactive) | 1.2 (inactive) | -4 (inactive) | 0.988 (inactive) | 0.338 | 1.83 (inactive) | 0.898 (inactive) | 1.44 | -0.794 | 0.689 | 0.642 | 0.0505 | -0.216 | -1.47 | 0.0241 (inactive) | -0.287 | -0.718 | 1.7 (inactive) |
| COC(=O)[C@@H]1CCCN1C(=O)[C@@H](C)CO | -0.926 (inactive) | -0.147 | 0.34 (inactive) | -0.603 (inactive) | 0.864 (inactive) | -1.69 (inactive) | 1.4 | -0.366 (inactive) | -0.739 (inactive) | -1.15 | 0.0364 | 0.512 | -0.52 | -2.77 | -0.57 | -0.952 | 0.514 (inactive) | -0.157 | -1.32 | -1.14 (inactive) |
| c1ccc(C2NCCc3c2[nH]c2ccccc32)cc1 (stereo not given) | -1.78 (inactive) | 0.155 | 1.07 (inactive) | 0.709 (inactive) | 0.806 (inactive) | -0.0204 (inactive) | -0.513 | 0.943 (inactive) | -0.561 (inactive) | 1.23 | -0.479 | 0.381 | -0.704 | -0.402 | -0.742 | -2.18 | -0.424 (inactive) | 0.0801 | 0.299 | 0.272 (inactive) |
| CN(C)C(=O)[C@@]1(Cc2ccccc2)N=C(c2ccc(OCCCO)cc2)O[C@H]1c1ccccc1CN=[N+]=[N-] | 0.374 (inactive) | 0.981 | 14.9 (active) | 1.15 (inactive) | 0.882 (inactive) | 0.0009 (inactive) | -0.474 | -1.75 (inactive) | 1.17 (inactive) | 0.163 | -0.309 | -0.562 | -0.903 | -0.74 | -2.6 | -0.12 | -0.775 (inactive) | -0.913 | -0.589 | -0.348 (inactive) |
